# Source: PubChem BioAssay (Tox21)
# Results filed as inconclusive are left out. Unmarked numbers belong to inactive results. Calls follow the shape of the dose curve; as a rule, active = well fitted inhibition curve with a large enough effect in the signal ratio in the repeat runs (not every such curve was filed as active); inconclusive = weak or mixed curves, or effect the other way; inactive = flat fitted curve, though single readings scatter; the % refers to the signal ratio.
# Assay: cAMP Responsive Elements (CRE) small molecule antagonists, cell-based qHTS assay (AID 1963591)
# Details: CRE-bla HEK293T, beta-lactamase FRET ratio; series mostly up to 92.4 µM; activity change, negative = inhibition: at the top concentration
# Excerpt: U.S. Tox21 Program National Center for Advancing Translational Sciences [NCATS] Division of Preclinical Innovation [DPI] U.S. Environmental Protection Agency [EPA] National Institutes of Environmental Health Sciences [NIEHS] National Toxicology Program [NTP] U.S. Food and Drug Administration [FDA] Tox21 Assay Overview: CREB (cyclic-AMP Responsive Element Binding Protein) is a cellular transcription factor. It binds to certain DNA sequences called cAMP Responsive Elements (CRE) and regulates the transcription of the genes. […] This cell line can be used to find agonists/antagonists of the cyclic AMP signaling pathway. The activation of the report gene under culture conditions can be detected by fluorescence intensity. This cell line has been used to screen the Tox21 10K compound library to […].
# Tox21 Assay Protocol Summary: CRE-bla Hek 293T cells were suspended in assay medium (DMEM containing 10% dialyzed FBS, 0.1 mM NEAA, 1 mM sodium pyruvate and 25 mM HEPES) and dispensed at 2,000 cells/4 uL /well into 1536-well black wall/clear bottom plates using a Multidrop Combi (ThermoFisher Scientific, Waltham, MA) dispenser. After the assay plates were incubated at 37 C/5% CO2 for 18 hrs, 23 nL of compounds dissolved in DMSO, positive controls or DMSO only was transferred to the assay plate by a pintool workstation (Kalypsys, San Diego, CA), followed by addition of 1 […] uL of 1.25uM NKH477 (0.25 uM as final concentration) in assay medium using a Flying Reagent Dispenser (Aurora Discovery, San Diego, CA). The plates were incubated at 37 C and 5% CO2 for 3 hrs. Then 1 uL of LiveBLAzer B/G FRET substrate (Invitrogen, Carlsbad, CA) was added to each well using Bioraptr Flying Reagent Dispenser (FRD, Aurora Discovery, San Diego, CA). The plates were incubated at room temperature for 2 h.
# % is scaled to controls: 0 for no effect and ±100 for the full control effect.
row,Structure (SMILES),"activity change, negative = inhibition"
1,C1=CCCC1,0.742%
2,Cn1c(=O)c2c(ncn2CC(=O)O)n(C)c1=O,-0.0336% [at 42.4 µM]
3,FC(F)OC(Cl)C(F)(F)F (stereo not given),3.12%
4,CC(C)(C)c1cc(CCC(=O)NN)cc(C(C)(C)C)c1O,6.19%
5,CN1CCN(N)CC1,0.0657% [at 42.4 µM]
6,CCN(CC)CCNC(=O)COc1ccc(Cl)cc1,-0.613% [at 42.4 µM]
7,CC(Cl)C(Cl)Cl (stereo not given),-2.39%
8,CC(=O)OC1CCCCC1,-0.949%
9,COC(=O)[C@@H]1[C@H]2C[C@H]3c4[nH]c5ccccc5c4CCN3C[C@@H]2CC[C@@H]1O,7.91% [at 42.4 µM]
10,CS(=O)(=O)c1ccc(-c2cn3ccccc3n2)cc1,0.63% [at 42.4 µM]
11,c1ccc(CNc2ncnc3nc[nH]c23)cc1,-4.43%
12,O=C(CO)[C@@H](O)[C@H](O)[C@@H](O)CO,-4.8% [at 42.4 µM]
13,C=CCn1c(=O)n([C@@H]2O[C@H](CO)[C@@H](O)[C@H]2O)c2nc(N)[nH]c(=O)c21,-0.424% [at 42.4 µM]
14,O=c1[nH]cnc2nc[nH]c12,-6.53% [at 42.4 µM]
15,COC(C)OC,-3.94%
16,C=C(C)C(=O)OCCOCC,-3.24%
17,C/C(=N\[Si](C)(C)C)O[Si](C)(C)C,-7.54%
18,CCC(CC)C(=O)O,-0.688%
19,CCCCCC(=O)OCCc1ccccc1,-6.14%
20,N[C@@H](Cc1cc(I)c(O)c(I)c1)C(=O)O,7.4% [at 42.4 µM]

row,Structure (SMILES),"activity change, negative = inhibition"
1,COc1ccc(OC)c(OC)c1,-2.79%
2,C[Si]1(C)N[Si](C)(C)N[Si](C)(C)N1,-1.48%
3,CC(=O)CCCCn1c(=O)c2c(ncn2C)n(C)c1=O,7.57% [at 42.4 µM]
4,COc1ccc(-c2cc(=O)c3c(O)cc(O[C@@H]4O[C@H](CO[C@@H]5O[C@@H](C)[C@H](O)[C@@H](O)[C@H]5O)[C@@H](O)[C@H](O)[C@H]4O)cc3o2)cc1O,2.38% [at 42.4 µM]
5,O=C1CCC(C2CCCCC2)CC1,11.9%
6,FC(F)(F)C(F)(F)C(F)(F)C(F)(F)C(F)(F)C(F)(F)C(F)(F)C(F)(F)Br,-10.1% [at 42.4 µM]
7,Oc1cccc(O)c1O,-4.57%
8,CCCCNc1ccc(C(=O)OCCN(C)C)cc1,6.77% [at 42.4 µM]
9,COc1ccc2c(c1OC)C(=O)O[C@@H]2[C@H]1c2c(cc3c(c2OC)OCO3)CCN1C,15.3% [at 42.4 µM]
10,CCOC(=O)CC(=O)c1cc(F)c(Cl)nc1Cl,-16.2%
11,CC1=CC[C@H](C(C)C)C=C1,-0.278%
12,CC(CCc1ccc(O)cc1)NCCc1ccc(O)c(O)c1 (stereo not given),5.18% [at 42.4 µM]
13,O=C(O)c1cc(Cl)cc([N+](=O)[O-])c1Cl,0.0905%
14,Cc1nccn1CC1CCc2c(c3ccccc3n2C)C1=O (stereo not given),-8.2% [at 42.4 µM]
15,CCN(O)CC,2.22%
16,CCN1CCCC1CN (stereo not given),-11.9% [at 42.4 µM]
17,Cc1cc(CCCOc2c(C)cc(-c3noc(C(F)(F)F)n3)cc2C)on1,0.569% [at 42.4 µM]
18,CCCCCCCC(C)=O,1.33%
19,Cc1c(C(=O)NCCO)[n+](=O)c2ccccc2n1[O-],-13.2% [at 42.4 µM]
20,Cc1nc2n(c(=O)c1CCN1CCC(c3noc4cc(F)ccc34)CC1)CCC[C@H]2O,6.49% [at 18.9 µM]
